Experiment [1] is described as follows: P-glycoprotein substrates identified in KB-8-5-11 adenocarcinoma cell line, qHTS therapeutic library screen (AID 1346987). Also: nearly all actives have a fitted effect of over 65% in size. Also: potency is read from the fitted curve at half-maximal effect. An outline of the steps:
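In this qHTS, P-gp-rich KB-8-5-11 cells received library compounds across a concentration range. Viability was quantified by luminescence after 72 h at 37 degree C.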

The target of the next experiment is Furin (Homo sapiens) (UniProt P09958). Nature of the experiment: Furin counterscreen qHTS for Zika virus inhibitors (AID 1347149).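 Also: purified recombinant full-length human furin enzyme at 5 nM; fluorescence gain from furin cutting a BOC-RVRR-AMC peptide substrate over 15 min; top concentration of the series differs between compounds; plate controls were no-inhibitor control for no effect and no-enzyme control for full effect; nearly all actives have a fitted effect of over 70% in size.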 Summed up: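 Counterscreen measures cleavage of 2 microM BOC-RVRR-AMC, below its ~15 microM Km, by 5 nM full-length human furin at pH 7.0 after a 15-min compound preincubation. Inhibition derives from the 15-min fluorescence increase at 37C.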
Sequence of Furin (Homo sapiens) (P09958 whole entry, looked up): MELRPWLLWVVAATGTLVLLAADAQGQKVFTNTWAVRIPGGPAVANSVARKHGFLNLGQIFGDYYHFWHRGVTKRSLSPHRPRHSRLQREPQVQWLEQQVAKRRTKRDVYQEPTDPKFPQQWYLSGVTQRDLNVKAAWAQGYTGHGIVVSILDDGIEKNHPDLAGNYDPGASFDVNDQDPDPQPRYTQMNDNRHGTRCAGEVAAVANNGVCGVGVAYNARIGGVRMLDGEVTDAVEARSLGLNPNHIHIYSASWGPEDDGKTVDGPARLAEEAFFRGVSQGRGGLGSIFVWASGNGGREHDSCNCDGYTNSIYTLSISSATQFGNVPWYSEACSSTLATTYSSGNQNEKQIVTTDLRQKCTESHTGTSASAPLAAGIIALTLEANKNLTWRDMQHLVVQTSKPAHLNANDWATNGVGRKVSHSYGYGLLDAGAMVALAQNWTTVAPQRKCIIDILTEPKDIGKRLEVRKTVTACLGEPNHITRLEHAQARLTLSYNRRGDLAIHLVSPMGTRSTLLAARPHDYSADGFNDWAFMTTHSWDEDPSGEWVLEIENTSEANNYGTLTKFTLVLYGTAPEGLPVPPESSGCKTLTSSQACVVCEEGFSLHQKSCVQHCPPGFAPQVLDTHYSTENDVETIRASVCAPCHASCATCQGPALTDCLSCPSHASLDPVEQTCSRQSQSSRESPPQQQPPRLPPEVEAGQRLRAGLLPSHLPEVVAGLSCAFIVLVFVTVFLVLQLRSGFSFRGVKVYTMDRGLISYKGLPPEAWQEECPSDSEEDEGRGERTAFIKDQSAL
For orientation: The purpose of a counterscreen is to sort out artefacts and off-target activity.

Experiment [2] deals with Zika virus NS2B-NS3 protease (unlinked). Nature of the experiment: Optimization of GU AMC qHTS for Zika virus inhibitors: Unlinked NS2B-NS3 protease assay (AID 1347151).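 Also: 0% = no-inhibitor control and -100% = no-enzyme control; nearly all actives have a fitted effect of over 80% in size.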 Summed up:
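Noncovalent complex of NS2B hydrophilic domain and NS3 protease domain, 25 nM final, in 10 mM Tris-HCl pH 8.0, 0.01% Tween 20. AMC fluorescence change over 15 min at room temperature was fitted to a 4-parameter Hill equation.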
A general note: qHTS replaces the single test concentration by a dilution series.

For experiment [3], the system named is Zika virus NS2B-NS3 protease (linked construct). Nature of the experiment: Confirmatory screen NINDS AMC qHTS for Zika virus inhibitors (AID 1347152).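 Also: AMC fluorescence gain from cleaved Bz-Nle-KRR-AMC substrate over 15 min; top concentration of the series differs between compounds; 0% = no-inhibitor control and -100% = no-enzyme control; nearly all actives have a fitted effect of over 70% in size.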 Summed up:
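Purified NS2B-NS3 protease with NS2B hydrophilic domain linked to NS3 protease domain by flexible linker, 1 nM final in 10 mM Tris-HCl pH 8.0, 0.01% Tween 20. Compounds preincubated 15 min, room temperature; Bz-Nle-KRR-AMC 10 microM (Km 18.3 µM); 15-min fluorescence change, 4-parameter Hill fit.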

Experiment [4] has as its system Zika virus NS2B-NS3 protease (unlinked complex). The experiment can be described thus: Confirmatory screen GU AMC qHTS for Zika virus inhibitors (AID 1347153).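 Also: percent inhibition with 0% = no inhibitor control and 100% = no enzyme control; nearly all actives have a fitted effect of over 70% in size.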 An outline of the steps: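 Fluorescence change (ex 340/em 450 nm) over 15 min, ~20% substrate conversion, normalized to no-inhibitor and no-enzyme controls, then Hill-fitted. Unlinked protease at 25 nM; AMC peptide 10 µM.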

Experiment [5] is described as follows: Confirmatory screen NINDS Rhodamine qHTS for Zika virus inhibitors (AID 1347161).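 Also: purified Zika NS2B-NS3 protease with linked NS2B cofactor domain and Rhodamine110 peptide substrate; plate controls were no-inhibitor control for no effect and no-enzyme control for full effect; nearly all actives have a fitted effect of over 60% in size.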 An outline of the steps:
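Purified linked NS2B-NS3 protease (NS2B hydrophilic domain joined to NS3 protease by flexible linker), 25 nM in 10 mM Tris-HCl pH 8.0, 0.01% Tween 20. Compounds titrated, 15 min preincubation at room temperature; 1.5 microM Rhodamine110 substrate, FITC fluorescence change over 15 min.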

Experiment [6] is described as follows: Vero cells viability qHTS for Zika virus inhibitors (AID 1347167). Also: % is scaled to controls: 0 for no effect and ±100 for the full control effect. Summed up:
(§1)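 Luminescent ATP readout (CellTiter Glo) after 30 min at 37 degrees C gives viability; cells in DMEM + 4% FBS were treated 24 to 48 hours with compound, following overnight attachment.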

Experiment [7] in a line: HepG2 cells viability qHTS for Zika virus inhibitors (AID 1347168). Also: % is scaled to controls: 0 for no effect and ±100 for the full control effect. Summed up: as §1
The subject of the next experiment is KB-3-1. Nature of the experiment: Cytotoxic Profiling of Annotated Libraries Using Quantitative High-Throughput Screening (AID 1296008). Also: % is scaled to controls: 0 for no effect and ±100 for the full control effect; nearly all actives have a fitted effect of over 60% in size. The following applies: Five cell lines viability, CellTiter-Glo ATP luminescence, 48-72 h; max response: stronger effect = lower value. Summed up: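 Cytotoxicity was measured as CellTiter-Glo ATP luminescence, read after 10 min at room temperature. Compound treatment of the cells lasted 48 or 72 hr at 37 degrees Celsius in a qHTS format.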
For orientation: Cellular ATP, detected with luciferase, serves as a proxy for viable cell number.

In the next experiment the test system is astro. Nature of the experiment: Drug repurposing screens with cells derived from glioblastoma tumor samples (AID 1345199). Also: % is scaled to controls: 0 for no effect and ±100 for the full control effect; nearly all actives have a fitted effect of over 40% in size. The note with it: viability, ATP luminescence, 48 h; series mostly up to 45.9 µM. Summed up:
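Primary testing used CD133+ neurospheres from four GBM patients, seven concentrations, 48 h exposure and ATP-based viability; confirmation added three slower-growing patient lines.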

In experiment [8] the target is Luciferin 4-monooxygenase (Photinus pyralis) (UniProt P08659). The experiment can be described thus: Biochemical firefly luciferase enzyme assay for NPC (AID 624030).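 Also: purified P. pyralis luciferase at 10 nM with luciferin and ATP substrate; 0% = DMSO and -100% = full luciferase inhibition by PTC124 control; nearly all actives have a fitted effect of over 70% in size.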 Summed up: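 Direct inhibition of firefly luciferase enzyme (10 nM final, 50 mM Tris Acetate) assessed by luminescence within 5 minutes. Percent activity scaled between DMSO and PTC124 positive control, with concentration-effect curves classified by fit quality and response.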
Sequence of Luciferin 4-monooxygenase (Photinus pyralis) (P08659 whole entry, looked up): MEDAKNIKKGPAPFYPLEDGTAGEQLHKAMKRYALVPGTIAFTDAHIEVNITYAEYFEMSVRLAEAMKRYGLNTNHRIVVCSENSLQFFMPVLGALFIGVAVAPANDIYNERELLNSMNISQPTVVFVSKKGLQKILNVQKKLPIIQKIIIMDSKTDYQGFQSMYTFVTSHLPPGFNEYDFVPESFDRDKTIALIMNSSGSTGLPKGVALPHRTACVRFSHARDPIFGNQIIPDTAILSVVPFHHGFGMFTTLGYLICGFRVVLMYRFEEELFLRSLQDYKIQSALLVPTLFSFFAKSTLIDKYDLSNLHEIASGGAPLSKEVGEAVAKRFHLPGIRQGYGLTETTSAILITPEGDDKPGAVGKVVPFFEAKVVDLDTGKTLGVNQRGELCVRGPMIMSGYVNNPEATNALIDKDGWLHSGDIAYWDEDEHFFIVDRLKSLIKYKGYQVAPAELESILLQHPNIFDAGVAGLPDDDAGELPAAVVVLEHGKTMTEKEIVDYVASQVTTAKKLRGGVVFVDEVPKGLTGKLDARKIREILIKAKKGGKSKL

Experiment [9] in a line: qHTS Assay for Identifying Gametocytocidal Compounds (AID 743244).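 Also: % is scaled to controls: 0 for no effect and ±100 for the full control effect; actives lower the fluorescent signal which means gametocytes are killed.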 The following applies: P. falciparum 3D7 stage III-V gametocytes, alamarBlue, 72 h; max response: stronger effect = lower value. Summed up: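 P. falciparum 3D7 stage III–V gametocytes (20,000 cells/well) were exposed to compounds for 72 h at 37 °C, 5% CO2. AlamarBlue was then added for 24 h; decreased resorufin fluorescence (Ex 525/Em 598 nm) indicated loss of viability.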

For experiment [10], the target named is Glucocorticoid receptor (Homo sapiens) (UniProt P04150). Nature of the experiment: qHTS assay for small molecule agonists of glucocorticoid receptor signaling (AID 588532; active = well fitted curve in the direction sought with a large enough effect in the signal ratio, with a control signal flat; the % refers to the signal ratio;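 also: 100% = dexamethasone at 0.1 µM and 0% = DMSO only wells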). The following applies: HeLa MMTV-bla, beta-lactamase ratio, agonist, 18 h; stronger effect = higher value; percent of dexamethasone control, DMSO zero. Summed up:
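Using MMTV-bla HeLa cells in medium with 1% stripped FBS and 25 mM HEPES, compounds were titrated and incubated overnight-length (18 h). Beta-lactamase cleavage of CCF4 was quantified by dual-emission fluorescence.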

Experiment [11] is described as follows: qHTS assay for small molecule agonists of retinoid X receptor alpha signaling (AID 588544; calls by dose curve;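 as to activation: 0% = DMSO basal wells and 100% = reference agonist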). The following applies: HEK293T RXRa-UAS-bla, beta-lactamase reporter, 18 h; 530 nm emission.
The target of experiment [12] is Retinoic acid receptor RXR-alpha (Homo sapiens) (UniProt P19793). The description is as above.
Sequence of Retinoic acid receptor RXR-alpha (Homo sapiens) (P19793 whole entry, looked up): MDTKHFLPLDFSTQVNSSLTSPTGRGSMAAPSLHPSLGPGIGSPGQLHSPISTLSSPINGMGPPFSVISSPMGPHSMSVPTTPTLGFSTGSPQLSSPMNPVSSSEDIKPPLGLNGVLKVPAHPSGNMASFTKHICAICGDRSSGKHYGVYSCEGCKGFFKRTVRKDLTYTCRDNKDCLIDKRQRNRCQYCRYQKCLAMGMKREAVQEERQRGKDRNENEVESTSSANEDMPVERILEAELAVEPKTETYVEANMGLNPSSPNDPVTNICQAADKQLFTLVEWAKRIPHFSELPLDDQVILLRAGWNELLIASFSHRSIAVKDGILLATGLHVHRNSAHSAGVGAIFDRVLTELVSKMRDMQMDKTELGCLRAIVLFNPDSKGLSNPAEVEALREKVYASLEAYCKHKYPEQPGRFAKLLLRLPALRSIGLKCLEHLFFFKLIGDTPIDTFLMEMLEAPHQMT
The target of experiment [13] is Thyroid hormone receptor beta (Homo sapiens) (UniProt P10828). Nature of the experiment: qHTS assay for small molecule agonists of thyroid hormone receptor beta signaling (AID 588545; calls by dose curve;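 also: 0% = DMSO only and 100% = 10 nM T3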). An outline of the steps:
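TR-UAS-bla-GripTite HEK 293 cells in medium with 2% charcoal/dextran FBS, 0.1 mM NEAA and 1 mM sodium pyruvate were treated with titrated compounds for 18 hrs at 37 C. Beta-lactamase reporter was read with CCF4 dye (ex 405, em 460/530 nm); EC50 from Hill fits.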

The nature of experiment [14]: qHTS assay for small molecule antagonists of retinoid X receptor alpha signaling (AID 588546; active = well fitted inhibition curve with a large enough effect in the signal ratio, with a control signal flat, not every such curve was filed as active; the % refers to the signal ratio;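 also: cells stimulated with 9-cis-retinoic acid as agonist; % is scaled to controls: 0 for no effect and ±100 for the full control effect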). The following applies: HEK293T RXRa-UAS-bla, beta-lactamase ratio, antagonist mode; measured here: W530 green channel, cytotoxicity proxy. An outline of the steps: (§2)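 Beta-lactamase reporter inhibition, read as CCF4 fluorescence ratio (ex 405, em 460/530 nm) after 2 h at RT. HEK293T UAS-bla cells, 2500/well, were stimulated with 9-cis-RA at 500 or 100 nM final alongside test compound for 18 h at 37 C.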

Experiment [15] deals with Retinoic acid receptor RXR-alpha (Homo sapiens) (UniProt P19793). The description is as above. The following applies: HEK293T RXRa-UAS-bla, beta-lactamase ratio, antagonist mode. An outline of the steps: as §2
Experiment [16] in a line: qHTS assay for small molecule activators of the nuclear factor-kappa B (NF-kB) signaling pathway (AID 651749; active = well fitted activation curve with a large enough effect in the signal ratio; the % refers to the signal ratio; also: % of control where 0% means no effect). The following applies: NF-kB-bla ME-180 cells, beta-lactamase FRET ratio, 16 h; activation: stronger effect = higher value. Summed up: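 FRET-based beta-lactamase detection in ME-180 cells reports NF-kB response-element-driven transcription following overnight (16 hr) compound treatment.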

The target of experiment [17] is Peroxisome proliferator-activated receptor alpha (Homo sapiens) (UniProt Q07869). Nature of the experiment: qHTS assay for small molecule agonists of the peroxisome proliferator-activated receptor alpha (PPARalpha) signaling pathway (AID 651778). Also: % of control where 0% means no effect. The note with it: PathHunter PPARalpha complementation, chemiluminescence, 6 h; stronger effect = higher value. An outline of the steps:
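Chemiluminescence from complemented enzyme reported PPARalpha activation in cells after 6 hr of compound treatment at 37 C. The detection reagent was incubated for 60 min at room temperature, and compounds were scored as agonists.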

A short description of experiment [18]: qHTS assay for small molecule agonists of the antioxidant response element (ARE) signaling pathway measured by Nrf2-dependant transcriptional activity (AID 720636; active = well fitted curve in the direction sought with a large enough effect in the repeat runs; an effect the other way counts as inactive or inconclusive;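 also: HepG2 cells with an ARE-driven luciferase reporter; % of control where 0% means no effect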). An outline of the steps:
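Nrf2-dependent transcription is measured in ARE-luc HepG2 cells: compound is applied for 16 hr at 37 C after a 6 hr attachment period, and luciferase activity is quantified by luminescence using ONE-Glo.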

Experiment [19] in a line: qHTS assay for small molecule agonists of the antioxidant response element (ARE) signaling pathway measured by Nrf2-dependant transcriptional activity - cell viability counter screen (AID 720653; active = well fitted curve in the direction sought with a large enough effect in the repeat runs; an effect the other way counts as inactive or inconclusive; also: % is scaled to controls: 0 for no effect and ±100 for the full control effect). The note with it: ARE-bla HepG2 viability, CellTiter-Glo ATP luminescence, 16 h; max response: stronger effect = lower value. Summed up: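 Cytotoxicity counter screen: intracellular ATP quantified by CellTiter-Glo luminescence in the same ARE-bla HepG2 plates, after 16 h compound exposure and a 2 h beta-lactamase substrate step.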

Experiment [20] in a line: qHTS assay for cell viability of HEK293 cells (AID 743288). Also: % is scaled to controls: 0 for no effect and ±100 for the full control effect; nearly all actives have a fitted effect of over 50% in size. The note with it: ATP luminescence (CellTiter-Glo), 18 h; max response: stronger effect = lower value. An outline of the steps: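 After 18 h compound exposure at 37 C, parental HEK293 cells (2,000/well) are lysed with CellTiter-Glo and luminescence is read following 30 min at room temperature.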
Experiment [21] can be described thus: qHTS assay for cell viability of the p53RE-bla HCT-116 cell line (AID 743292). Also: % is scaled to controls: 0 for no effect and ±100 for the full control effect; nearly all actives have a fitted effect of over 55% in size. Summed up: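 ATP-based luminescence, 16 h compound exposure at 37 C, p53RE-bla HCT-116 cells at 4,000/well.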
A short description of experiment [22]: Primary qHTS for Huh7 cytotoxicity: counterscreen for inhibitors of MERS-S pseudotyped particle cell entry (AID 1479147; calls by dose curve). The following applies: outcome: dose series up to 57.1 µM unless noted.
The nature of experiment [23]: Primary qHTS for inhibitors of MERS-S pseudo-typed particle cell entry (AID 1479149; calls by dose curve; also: nearly all actives have a fitted effect of over 60% in size).
Experiment [24] is described as follows: Primary qHTS for Vero E6 cytotoxicity: counterscreen for inhibitors of SARS-S pseudo-typed particle cell entry (AID 1479150; calls by dose curve). The following applies: outcome: dose series up to 57.1 µM unless noted.
The nature of experiment [25]: Primary qHTS to identify inhibitors of SARS-CoV-2 cell entry (AID 1645846; calls by dose curve; also: nearly all actives have a fitted effect of over 45% in size). The following applies: activity change, negative = inhibition: at 57.1 µM (top of the series) unless noted. Summed up: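 Luminescence readout (Bright-Glo luciferase) 48 h after pseudoparticle addition. HEK293-ACE2 cells, 1500/well; compound pre-incubation 1 h; Normalized to spike PP and bald PP.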

Experiment [26] addresses Glutathione peroxidase 1 (Homo sapiens) (UniProt P07203). Nature of the experiment: Primary qHTS Assay for Inhibitors of Recombinant Selenoprotein Glutathione Peroxidase 1 (GPX1) (AID 1845191). Also: nearly all actives have a fitted effect of over 65% in size. An outline of the steps: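 NADPH consumption tracked by fluorescence at 340/450 nm between t=0 and t=15 min, room temperature. Final mix: 10 nM GPX1, 100 nM glutathione reductase, 1 mM GSH, 0.5 mM NADPH, 0.5 mM cumene hydroperoxide, 0.01% BSA; 30 min compound–enzyme preincubation.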

Experiment [27] addresses Nuclear receptor subfamily 1 group I member 2 (Rattus norvegicus) (UniProt Q9R1A7). The experiment can be described thus: qHTS assay for small molecule activators of the rat pregnane X receptor (rPXR) signaling pathway (AID 651751; call rule not given here; also: 0% is about no effect). The note with it: rPXR reporter cells, luciferase (One-Glo), 24 h.
Experiment [28] is described as follows: qHTS assay for small molecule activators of the human pregnane X receptor (PXR) signaling pathway (AID 720659; call rule not given here; also: 0% is about no effect).

Results filed as inconclusive are left out. The source made the active and inactive calls. Unless noted, calls follow the shape of the dose curve; as a rule, active = well fitted curve in the direction sought with a large enough effect; inconclusive = small, poorly fitted or top-dose-only effect, or another doubt; inactive = no such curve, though single readings can be large; an effect the other way counts as inactive or inconclusive.

Sequence of Nuclear receptor subfamily 1 group I member 2 (Rattus norvegicus) (Q9R1A7 whole entry, looked up): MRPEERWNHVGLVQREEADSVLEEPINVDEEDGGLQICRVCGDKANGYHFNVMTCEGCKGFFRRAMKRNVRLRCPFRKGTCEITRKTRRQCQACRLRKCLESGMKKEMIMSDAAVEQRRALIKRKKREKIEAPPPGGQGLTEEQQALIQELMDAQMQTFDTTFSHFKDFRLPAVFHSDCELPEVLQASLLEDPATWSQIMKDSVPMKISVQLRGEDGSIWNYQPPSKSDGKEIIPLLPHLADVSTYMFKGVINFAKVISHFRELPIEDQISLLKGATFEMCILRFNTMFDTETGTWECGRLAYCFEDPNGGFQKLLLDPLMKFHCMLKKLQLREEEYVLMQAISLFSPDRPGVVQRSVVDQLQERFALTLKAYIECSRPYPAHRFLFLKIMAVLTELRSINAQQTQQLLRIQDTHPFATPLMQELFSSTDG
Sequence of Glucocorticoid receptor (Homo sapiens) (P04150 whole entry, looked up): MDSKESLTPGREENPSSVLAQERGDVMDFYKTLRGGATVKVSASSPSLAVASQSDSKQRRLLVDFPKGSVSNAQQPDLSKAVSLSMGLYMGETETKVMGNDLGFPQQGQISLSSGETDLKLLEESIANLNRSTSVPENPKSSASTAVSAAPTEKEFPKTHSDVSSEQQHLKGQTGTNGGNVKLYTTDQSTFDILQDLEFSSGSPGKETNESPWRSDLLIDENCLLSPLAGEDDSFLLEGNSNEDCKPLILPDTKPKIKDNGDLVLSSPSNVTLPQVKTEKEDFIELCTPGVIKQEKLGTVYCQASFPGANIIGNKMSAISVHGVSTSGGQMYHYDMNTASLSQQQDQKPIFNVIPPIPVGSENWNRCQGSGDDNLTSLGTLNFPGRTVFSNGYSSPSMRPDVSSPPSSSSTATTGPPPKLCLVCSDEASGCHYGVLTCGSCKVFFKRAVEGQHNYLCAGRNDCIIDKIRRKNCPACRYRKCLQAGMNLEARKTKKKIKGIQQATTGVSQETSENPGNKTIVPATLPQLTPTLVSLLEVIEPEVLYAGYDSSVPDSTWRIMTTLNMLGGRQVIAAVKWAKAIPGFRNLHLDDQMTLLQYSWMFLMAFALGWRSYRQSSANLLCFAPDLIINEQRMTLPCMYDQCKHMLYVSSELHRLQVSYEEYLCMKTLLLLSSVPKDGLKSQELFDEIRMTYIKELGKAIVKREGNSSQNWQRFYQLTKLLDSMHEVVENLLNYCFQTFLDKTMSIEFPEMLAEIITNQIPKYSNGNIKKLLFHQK
Sequence of Thyroid hormone receptor beta (Homo sapiens) (P10828 whole entry, looked up): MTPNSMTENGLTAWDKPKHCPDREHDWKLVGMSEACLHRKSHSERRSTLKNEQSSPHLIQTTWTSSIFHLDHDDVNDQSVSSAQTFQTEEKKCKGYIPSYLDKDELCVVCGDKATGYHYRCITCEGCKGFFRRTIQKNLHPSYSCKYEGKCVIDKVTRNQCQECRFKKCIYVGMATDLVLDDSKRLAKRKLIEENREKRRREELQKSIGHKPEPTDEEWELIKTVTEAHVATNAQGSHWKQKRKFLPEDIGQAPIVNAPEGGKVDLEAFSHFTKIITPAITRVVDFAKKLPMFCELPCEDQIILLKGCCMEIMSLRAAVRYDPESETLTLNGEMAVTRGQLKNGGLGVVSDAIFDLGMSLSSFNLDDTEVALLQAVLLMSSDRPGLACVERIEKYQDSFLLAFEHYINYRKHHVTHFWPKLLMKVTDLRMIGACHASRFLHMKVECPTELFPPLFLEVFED
Sequence of Peroxisome proliferator-activated receptor alpha (Homo sapiens) (Q07869 whole entry, looked up): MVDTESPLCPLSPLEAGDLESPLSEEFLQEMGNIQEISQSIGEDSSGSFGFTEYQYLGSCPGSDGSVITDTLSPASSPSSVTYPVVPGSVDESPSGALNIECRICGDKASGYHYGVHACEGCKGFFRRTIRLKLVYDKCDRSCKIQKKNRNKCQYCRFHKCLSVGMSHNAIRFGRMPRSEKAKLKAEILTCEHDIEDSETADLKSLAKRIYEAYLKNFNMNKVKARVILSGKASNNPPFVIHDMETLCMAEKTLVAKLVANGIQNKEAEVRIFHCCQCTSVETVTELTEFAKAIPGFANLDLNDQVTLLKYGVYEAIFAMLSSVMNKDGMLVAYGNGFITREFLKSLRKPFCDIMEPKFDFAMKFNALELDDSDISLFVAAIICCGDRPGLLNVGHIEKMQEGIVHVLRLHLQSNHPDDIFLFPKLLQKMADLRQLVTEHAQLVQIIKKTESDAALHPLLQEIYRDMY
Sequence of Glutathione peroxidase 1 (Homo sapiens) (P07203 whole entry, looked up): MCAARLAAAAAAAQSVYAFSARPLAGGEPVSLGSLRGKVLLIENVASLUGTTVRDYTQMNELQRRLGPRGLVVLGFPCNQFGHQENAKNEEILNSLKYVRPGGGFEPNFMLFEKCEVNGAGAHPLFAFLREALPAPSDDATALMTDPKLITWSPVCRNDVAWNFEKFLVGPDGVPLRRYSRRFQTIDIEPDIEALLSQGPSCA

Consider `C[C@@H]1[C@@H]2Cc3ccc(O)cc3[C@@]1(C)CCN2CCc1ccccc1`, for which the Potency in [1] is 12.6 µM (active). Also, the Potency entry (with Furin (Homo sapiens); in experiment [3]; in experiment [4]; in experiment [5]; in experiment [6]; in [7]) was “inactive” throughout. Also, the Potency entry with astro was “inactive”. The compound was classed as inactive in [2]. Moreover, the max response in the experiment on KB-3-1 was -19% (inactive).

With `C=CCC1([C@@H](C)CCC)C(=O)NC(=O)NC1=O`, the Potency result (in experiment [8]; in experiment [1]; in the experiment with astro) was “inactive” each time. For the same compound, the max response is 0.546% (inactive) in [9] and -4.55% (inactive) in the experiment with KB-3-1.

Consider `O=C(O)CCCO`, for which the Potency entry (in experiment [8]; in experiment [1]; with astro) was “inactive” in each case. For the same compound, the max response in experiment [9] is 2.34% (inactive); in the experiment with KB-3-1, 4.02% (inactive).

`OCCN(CCO)CCO`: the activation in experiment [10] is -3.04% (inactive); in [16], -1.09% (inactive). Also, the max response was -6.39% in experiment [11]; -16.2% in [14]; -4.54% (inactive) in [15]; -0.143% (inactive) in experiment [17]; -4.95% (inactive) in experiment [19]; 5.27% (inactive) in experiment [9]. The max response was -0.515% (inactive) in experiment [20], 0.954% (inactive) with KB-3-1 and -1.5% (inactive) in [27]. In addition, the call in experiment [12], in experiment [21], in [22], in experiment [24] and in experiment [28] was inactive. In addition, the Potency entry in [13], in experiment [8], in experiment [18], in [1], in experiment [23] and in experiment [26] was “inactive” each time. Further, the Potency entry with astro is “inactive”. For the same compound, in experiment [25], the activity change, negative = inhibition is -24%.

The record behind these values is PubChem BioAssay (NCATS).
